Source: PubChem BioAssay
GSIS activator: GLuc luminescence reporter in INS-1E cells, primary screen for activators of glucose-dependent secretion of insulin. activation, % at 16.6 µM. INS-1E GLuc reporter insulin secretion, 2-3 h. 370,000 tested, 0.61% active. AID 743287, 2014;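 active means lowest replicate activation of at least 40%, so every replicate reaches that level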;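 further: 0% = median of neutral control wells and 100% = median of IBMX positive control wells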
SIRT5 block: SIRT5 desuccinylase inhibitors, primary screen, biochemical, fluorescence imaging, single point, set 5. NAD-dependent protein deacylase sirtuin-5, mitochondrial (Homo sapiens), Q9NXA8. Purified SirT5, succinyl-peptide AMC, trypsin-coupled fluorescence. inhibition, % at 15 µM. 330,000 tested, 1.1% active. AID 652115, 2013; in the data active means inhibition above about 15%
ERAP1 inh: human ERAP1 aminopeptidase inhibitors, primary screen, biochemical, single point, plate reader; 340,000 tested, 0.15% active; Endoplasmic reticulum aminopeptidase 1 (Homo sapiens), Q9NZ08; recombinant ERAP1, Leu-AMC fluorescence, 60 min; inhibition, % at 10.7 µM;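 active means mean replicate inhibition of at least 30%, or all replicates individually reaching that 30% level; inactive means mean below 30% and not every replicate reaching it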;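 further: 0% = neutral control wells and 100% = L-leucinethiol positive control wells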
Casp6 inh: human caspase-6 inhibitors, primary screen, biochemical, VEID-R110 fluorescence, single point, set 2 | purified caspase-6, Z-VEID-R110 cleavage fluorescence | inhibition, % at 12.5 µM | 350,000 tested, 0.53% active | AID 686996, 2013;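 active means mean inhibition across replicates at least about 35%, with every replicate also reaching that limit, limit read from the data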;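 further: 0% = median of neutral control wells and 100% = no fluorescence left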
Target sequence (P55212 24-179 limits assumed): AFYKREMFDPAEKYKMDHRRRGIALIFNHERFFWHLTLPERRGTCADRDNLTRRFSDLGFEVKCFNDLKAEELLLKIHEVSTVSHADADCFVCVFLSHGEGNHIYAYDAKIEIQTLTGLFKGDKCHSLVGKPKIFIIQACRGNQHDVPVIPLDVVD
Target sequence (P55212 194-293 limits assumed): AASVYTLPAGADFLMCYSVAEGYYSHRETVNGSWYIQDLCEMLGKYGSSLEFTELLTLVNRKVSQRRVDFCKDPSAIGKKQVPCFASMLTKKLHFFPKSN
FGF22 binding: binders of human FGF22 protein, primary screen, FGF22 synaptogenesis inhibitor project, biophysical, thermal shift, single point. Fibroblast growth factor 22 (Homo sapiens), Q9HCT0. recombinant FGF22 thermal shift, SYPRO orange fluorescence; percent of sucrose octasulfate shift, DMSO zero. activity (Tm shift, normalised), % at 9.99 µM. 340,000 tested, 1.5% active;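 active means mean Tm shift, scaled 0 neutral to 100 positive control, at about 1.3% or above, every replicate too, limit read from the data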
Target sequence (Q9HCT0 whole entry, looked up): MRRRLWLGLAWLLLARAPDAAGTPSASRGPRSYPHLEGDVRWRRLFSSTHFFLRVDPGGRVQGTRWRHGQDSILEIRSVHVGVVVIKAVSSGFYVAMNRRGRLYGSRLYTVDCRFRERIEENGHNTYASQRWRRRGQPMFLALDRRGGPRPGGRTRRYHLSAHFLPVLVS
Numbers without * were called inactive; . = no result shown. Only some compounds are listed: those with a hit (about 3.3% of all), similar ones and a draw of the others.

SMILES	GSIS activator	SIRT5 block	ERAP1 inh	Casp6 inh	FGF22 binding
CCn1c(SCC(=O)NCc2ccco2)nnc1C1CCCC1	1	-2	0	2	1
COc1ccc(S(=O)(=O)NNC(=O)C2CC(c3cccnc3)=NO2)cc1 (configuration not stated)	2	-5	-2	3	44*
Nc1ccc(NC2C[C@@H](C(=O)O)NC2=O)cc1 (some centres not stated)	3	8	2	4	43*
COc1ccc(S(=O)(=O)Nc2ccc3c(c2)C(=O)N([C@@H](C)CO)C[C@H](C)[C@@H](CN(C)Cc2ccccc2)OCCCC[C@@H](C)O3)cc1	26	.	.	.	0
O=C(O)C1CSC(c2ccco2)N1 (configuration not stated)	1	16*	0	86*	.
CNC(=O)CSc1nnc(-c2ccc3c(c2)OCO3)n1C	1	-8	1	-5	43*
CCOCCOc1cc(NCc2ccccc2)c2ncn(C(C)C)c2c1	-5	.	2	41*	0
CCN(CC)CCCNc1nc2cc(OC)c(OC)cc2c2nc(-c3ccccc3)nn12	-12	.	.	.	.
CC(=O)N(C)C[C@H]1Oc2ncc(-c3cccc(F)c3)cc2C(=O)N([C@H](C)CO)C[C@@H]1C	6	5	2	0	0
COc1ccc(C(=O)COC(=O)CSCc2c(C)noc2C)cc1OC	55*	-1	-1	-1	0
COCCCNC(=O)c1ccc(CN2CCc3ccccc3C2)cc1	2	23*	1	-4	0
Cc1ccc(Oc2ccc(Cl)cc2N)cc1	20	-1	3	-1	0
CN(C)C(CNC(=O)c1ccc(S(=O)(=O)N(C)C)cc1)Cc1ccccc1 (configuration not stated)	-5	-2	0	2	43*
CCOC(=O)N1CCN(C(=O)C2CCCN(S(=O)(=O)c3ccc(F)cc3)C2)CC1 (configuration not stated)	-4	.	5	0	0
CC1C=NC(S(=O)(=O)N2CC[C@@H]3[C@H](CO)N(C)c4ccc(C#Cc5ccccc5)cc4[C@@H]32)=N1 (some centres not stated)	-1	.	.	.	.
Cc1nnc(SCC(=O)N2CCCC(C(=O)c3ccc(Cl)cc3)C2)o1 (configuration not stated)	.	1	-8	-7	43*
COc1ccc(S(=O)(=O)Nc2ccc3c(c2)C(=O)N([C@H](C)CO)C[C@H](C)[C@@H](CN(C)C(=O)C2CCCCC2)OCCCC[C@H](C)O3)cc1	-29	7	0	0	-1
Cc1[nH]c2ccccc2c1C1=NNC(=Nc2ccc(F)cc2)SC1	2	-2	0	-2	0
O=[N+]([O-])c1cc([N+](=O)[O-])c(Oc2ccc(F)cc2F)cc1NN1CCCCC1	9	17*	-2	0	0
CN(C)CC(=O)N[C@@H]1CC[C@@H](CCNC(=O)Nc2ccc(C(F)(F)F)cc2)O[C@@H]1CO	27	17*	1	1	0
C[C@H](CO)N1C[C@H](C)[C@H](CN(C)Cc2ccc(C(=O)O)cc2)OCCCC[C@H](C)Oc2ccc(NS(=O)(=O)c3ccccc3)cc2C1=O	28	.	.	.	0
Cc1cccc(N2CCN(C(=S)c3ccccc3)CC2)c1	0	0	-1	0	44*
Cc1noc(C)c1S(=O)(=O)Nc1ccc2c(c1)C(=O)N([C@@H](C)CO)C[C@H](C)[C@H](CN(C)C(=O)c1ccccc1)OCCCC[C@@H](C)O2	3	2	3	-1	.
O=S(=O)(c1ccccc1)N1CCN=C1SCc1ccccc1	-19	-3	6	0	0
COc1ccccc1NC(=O)C(=N\O)/C(C)=N/O	.	4	-5	39*	0
SMILES	GSIS activator	SIRT5 block	ERAP1 inh	Casp6 inh	FGF22 binding
COc1ccc(C(CC(=O)O)c2ccc3c(c2)OCO3)cc1 (configuration not stated)	-8	-5	-4	3	0
CCC(=O)N(C)C[C@@H]1Oc2cc(-c3ccc(C#N)cc3)ccc2S(=O)(=O)N([C@H](C)CO)C[C@H]1C	1	3	-1	-1	0
CC(C)C#Cc1cnc2c(c1)C(=O)N([C@@H](C)CO)C[C@H](C)[C@@H](CN(C)C(=O)Cc1ccccn1)O2	1	17*	7	4	0
COc1ccc(S(=O)(=O)Nc2ccc3c(c2)CC(=O)N([C@@H](C)CO)C[C@H](C)[C@@H](CN(C)CC2CCCCC2)O3)cc1	-5	16*	1	1	0
COCCSc1nc2c(c(=O)[nH]c(=O)n2C)n1CCC(C)C	.	-1	-4	-1	0
C[C@@H]1CCCCO[C@@H](CN(C)S(C)(=O)=O)[C@H](C)CN([C@@H](C)CO)C(=O)c2cc(NS(=O)(=O)c3cn(C)cn3)ccc2O1	27	-2	-2	0	0
COc1ccc(S(=O)(=O)N(C)C[C@H]2Oc3ccc(NC(=O)CCN4CCOCC4)cc3CC(=O)N([C@H](C)CO)C[C@H]2C)cc1	3	-6	-1	1	0
COc1ccc(NC(=O)COC(=O)C2=COCCO2)cc1OC	-22	-5	1	-1	44*
Cc1cc2nc(C(C)(C)C)cc(N)n2n1	2	-5	-1	4	0
CN(C)CC(=O)Nc1ccc2c(c1)[C@@H]1C[C@H](CC(=O)NCCc3ccccc3)O[C@H](CO)[C@@H]1O2	15	3	2	-1	0
C[C@H](CO)N1C[C@H](C)[C@@H](CN(C)C(=O)CC2CC2)Oc2ncc(C#CC(C)(C)O)cc2C1=O	15	-1	1	-2	0
NC(N)=N/N=C/c1ccc(OCc2ccccc2Cl)cc1	51*	-4	-103	-6	0
O=C(N[C@H]1C=C[C@H](CC(=O)N2CCCCC2)O[C@@H]1CO)c1cccc(F)c1	3	4	3	1	1
C[C@@H]1CN([C@@H](C)CO)C(=O)Cc2cc(NC(=O)Nc3ccc(F)cc3)ccc2O[C@@H]1CN(C)S(C)(=O)=O	1	-1	1	1	-1
CN1CCN(CCC(=O)N/N=C/c2cc([N+](=O)[O-])ccc2OC(F)F)CC1	-9	23*	1	-10	0
O=C(NCCC1=CCCCC1)C(=O)NCC1OCCCN1S(=O)(=O)c1ccc(F)cc1 (configuration not stated)	-7	0	-7	3	44*
CCCC#Cc1ccc2c(c1)O[C@@H](CN(C)C(=O)CN(C)C)[C@H](C)CN([C@@H](C)CO)S2(=O)=O	-6	-4	-5	-7	0
CCC(=O)N(C)C[C@H]1Oc2ncc(C#Cc3ccncc3)cc2C(=O)N([C@H](C)CO)C[C@H]1C	7	-5	76*	0	0
Cc1cc(C)c(OCC(=O)OCC(=O)N(C)C2CCS(=O)(=O)C2)c(C)c1 (configuration not stated)	41*	0	-5	20	.
